# Laboratory results taken from article PMC5540273 (PLoS ONE, 2017).
# Like-named read-outs stand apart in the source and are kept apart here.
# Assays:
# ZAK = conditions: concentration: 1 μM, replicates: in singlicate; n = 1
# ZAP70 = conditions: concentration: 1 μM, replicates: in singlicate; n = 1
# p38-alpha = tested on: T1, p38-alpha; conditions: n = 1
# T1 construct: gene MAPK14
# p38-beta = tested on: T2, p38-beta; conditions: concentration: 1 μM, replicates: in singlicate; n = 1
# T2 construct: gene MAPK11
# p38-delta = conditions: concentration: 1 μM, replicates: in singlicate; n = 1
# p38-gamma = tested on: T3, p38-gamma; conditions: concentration: 1 μM, replicates: in singlicate; n = 1
# T3 construct: gene MAPK12
# [1] = concentration: 1 μM, replicates: in singlicate
# 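Note: KINOMEscan kinase panel screen.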
Compound,%Inh (ZAK) [%],%Inh (ZAP70) [%],%Inh (p38-alpha; [1]) [%],%Inh (p38-beta) [%],%Inh (p38-delta) [%],%Inh (p38-gamma) [%],%Inh (p38-alpha; 1 µM) [%]
Cc1cccc(Nc2nc(N[C@H]3CCNC3)ncc2C(N)=O)c1.Cl [GSK2197149],0,0,0,0,19,0,–
COc1ccc(Nc2nccc(N3CCC(NC(=O)Nc4cccc(OC)c4)C3)n2)cc1 (stereo not shown) [GSK1379742],2,3,1,0,29,0,–
O=C(Nc1ccccc1F)NC1CCN(c2ccnc(Nc3ccc(F)cc3)n2)CC1 [GSK1379800],30,47,32,0,45,0,–
Cc1ccc(C)c(NC(=O)NC2CCN(c3ccnc(Nc4ccc(F)cc4)n3)C2)c1 (stereo not shown) [GSK1379720],15,0,11,0,45,16,–
COC(=O)Nc1nc2cc(Oc3ccc(NC(=O)Nc4cc(C(F)(F)F)ccc4F)cn3)ccc2[nH]1.Cl.Cl [GW681170],92,0,70,34,75,42,–
CC(=O)N1CCN(c2ccc(Nc3nccc(-c4sc(C(C)C)nc4-c4cccc(NS(=O)(=O)c5cccc(Cl)c5)c4)n3)cn2)CC1 [GSK1660437],96.7,0,32,0,0,11,–
COc1cc(Nc2nccc(N3CCC(NC(=O)Nc4cccc(C(C)=O)c4)C3)n2)cc(OC)c1OC (stereo not shown) [GSK1379753],0,12,0,0,41,0,–
Cn1cc(-c2ccc3c(c2)CCN3C(=O)Cc2cccc(Cl)c2)c2c(N)ncnc21 [GSK2606590],0,0,0,0,57,29,–
CN1CCN(Cc2cccc(-c3ccc4c(Nc5ccc(Oc6ccccc6)cc5)ccnc4c3)c2)CC1 [GW578342],79,14,23,0,37,2,–
O=C(Nc1cccc(Oc2ccc3nc(NC(=O)C4CC4)cn3n2)c1)c1ccccc1C(F)(F)F,25,0,9,15,17,42,–
CSc1cccc2c(-c3ccncn3)c(-c3ccc(F)cc3)nn12 [GW514786],0,8,98,29,38,2,–
O=C(Nc1n[nH]c2cc(-c3ccoc3)ccc12)C1CC1 [SB-738481],15,0,0,0,0,1,–
Nc1ncnc2c1nc(-c1ccccc1)n2-c1ccccc1 [SKF-97293],16,12,12,4,0,26,–
Cn1cc(-c2[nH]c3cc(NC(=O)[C@H](N)C4CCCCC4)cc4c3c2C=NNC4=O)cn1,0,17,0,0,0,7,–
c1ccc(-c2cnc3nccnn23)cc1 [AH20685],0,0,0,0,20,0,–
CCS(=O)(=O)c1ccc(OC)c(Nc2nccc(-c3c(-c4cccc(NC(=O)c5c(F)cccc5F)c4)nn4ncccc34)n2)c1 [GSK326180],28,46,99.9,99.6,47,0,–
O=C(Nc1cccc(-c2nn3ncccc3c2-c2ccnc(Nc3ccccc3)n2)c1)c1c(F)cccc1F [GSK198271],96.6,0,99.3,99.2,77,0,–
COc1cc(Nc2nccc(N3CCC(NC(=O)c4cc5ccccc5s4)C3)n2)cc(OC)c1OC (stereo not shown) [GSK1379760],0,0,3,2,15,26,–
Cl.c1ccc(-c2ccc3c(Nc4ccc5[nH]ccc5c4)ccnc3c2)nc1 [GW440138],0,49,20,0,41,0,–

Compound,%Inh (ZAK) [%],%Inh (ZAP70) [%],%Inh (p38-alpha; [1]) [%],%Inh (p38-beta) [%],%Inh (p38-delta) [%],%Inh (p38-gamma) [%],%Inh (p38-alpha; 1 µM) [%]
CN(C)Cc1ccc(-c2ccc3c(Nc4ccc(Oc5ccccn5)cc4)ccnc3c2)o1 [GW567148],65,0,0,0,38,0,–
Cl.Cl.NCC(NCc1ccc(-c2ccnc3[nH]ccc23)s1)c1ccccc1 (stereo not shown) [GSK1321565],15,0,27,0,3,0,–
COc1cc(Nc2nccc(-c3c(-c4cccc(NC(=O)c5c(F)cccc5F)c4)nn4ncccc34)n2)cc(OC)c1OC [GSK327238],97.2,0,99.9,100,52,21,–
O=c1[nH]cc(-c2ccc(N3CCOCC3)cc2)c2sc(-c3cn[nH]c3)cc12 [GSK2276055],69,0,8,0,41,36,–
Cc1ccc(C(=O)Nc2ccc(Nc3ccnc4cc(-c5nccs5)ccc34)cc2O)cc1.Cl [GW494702],63,33,0,0,21,19,–
Cc1occc1-c1ncc(OC[C@@H](N)Cc2c[nH]c3ccccc23)cc1-c1ccc2[nH]nc(C)c2c1.O=C(O)C(F)(F)F [GSK682037],0,0,89,36,73,72,–
O=C(NC1CCN(c2ccnc(Nc3ccc(F)cc3)n2)C1)c1cc2ccccc2s1 (stereo not shown) [GSK1379716],20,0,7,0,45,67,–
Cl.Cl.NCC(NC(=O)c1cc(-c2ccccc2)c(-c2ccnc3[nH]ccc23)s1)c1ccccc1 (stereo not shown) [GSK1321561],46,0,0,0,47,0,–
c1ccc(Oc2ccc(Nc3ccnc4cc(-c5ccc(CNCCN6CCOCC6)o5)ccc34)cc2)nc1 [GW567145],77,0,20,0,0,0,–
COc1cccc(C2=C(Nc3ccc(Cl)c(C(=O)O)c3)C(=O)NC2=O)c1 [SB-390769],0,5,12,0,45,100,–
COc1ccc(-c2coc3ccc(-c4nnc(SCc5ccc(OC)c(C(F)(F)F)c5)o4)cc23)cc1,0,0,0,6,6,16,–
Cc1cccc(NC(=O)Nc2ccc(Oc3ncnc4ccn(C)c34)cc2)c1,0,0,0,0,0,0,–
O=C(Nc1cccc(-c2nn3ccccc3c2-c2ccnc(Nc3cccc(C(F)(F)F)c3)n2)c1)c1c(F)cccc1F [GSK292658],80,0,17,32,24,0,–
Cl.Cl.NCC(C(=O)Nc1cc(Br)c(-c2ccnc3[nH]ccc23)s1)c1ccccc1 (stereo not shown) [GSK1269851],0,0,0,40,17,0,–
FC(F)(F)c1ccc(/C=C/c2cncnc2Nc2ccc3[nH]c(Cc4ccccc4)nc3c2)cc1 [GW709199],0,9,0,3,0,35,–
COCCOCCOc1cc2ncc3c4ccc(C#N)cc4[nH]c3c2cc1OC,33,0,1,0,0,23,–
CNC(=O)c1ccccc1Nc1nc(Nc2ccc(N3CCOCC3)cc2)ncc1Cl.Cl [GSK1576028],13,6,8,2,0,13,–
Clc1ccc(-c2nn3ncccc3c2-c2ccnc(Nc3ccc4c(c3)OCCO4)n2)cc1 [GW829116],9,0,99.7,83,13,0,–
Fc1ccc(-c2ncn(C3CCNCC3)c2-c2ccnc(Oc3ccc(-c4ccccc4)cc3)n2)cc1 [SB-245391],–,–,–,–,–,–,96
